Reference: the supplement of paper PMC10849652
Of roughly 7,900 targets only a part is listed; those with a hit were picked by preference. About 0.6% of all pairs of compound and target were hits. A number with no mark means an inactive call.

Columns and labels:
Assay in all cases: log2 fold change, soluble protein after heating vs DMSO (PISA); higher = thermal stabilisation; K562 cells, 10 uM, 30 min; active = over 0.2 and 3.5 SD of the protein, either way, in both replicates (recomputed)
[1] = compound: C#Cc1cccc(Nc2ncnc3cc(OCCOC)c(OCCOC)cc23)c1 [erlotinib]
Outline: (§1)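 Soluble protein was defined as the supernatant after 21,000xg for 90 min. It came from K562 cells at 2×10^6 cells/mL given 10 μM compound for 30 min, heated in aliquots for 3 min across 48°C-58°C, pooled, and extracted in PBS with 0.5% NP-40 at 4°C, and was quantified by TMTpro 16plex LC-MS/MS with equalised channel sums. Thermal stability against control samples, from duplicates, is reported as log2 fold change.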

[2] = compound: C/C(=N\NC(=O)C1=CC(=CC=C1)S(=O)(=O)N2CCOCC2)/C3=C(C=CC(=C3)Cl)O
Outline: as §1

[3] = compound: C1=CC(=C(C=C1Cl)C2=NC3=NC=CN=C3C(=N2)NC4=CC=NC=C4)F
Outline: as §1

[4] = compound: C1=CC(=CC=C1C2=NC3=C(N2)C=C(C=C3)C(=O)N)OC4=CC=C(C=C4)Cl
Outline: as §1

[5] = compound: C1=CC2=C(C=CC(=C2)/C=C\3/C(=O)NC(=NCC4=CC=CS4)S3)N=C1
Outline: as §1

[6] = compound: C1=CC=C(C=C1)C2=NC(=C(N2)C3=CC=NC=C3)C4=CC(=C(C=C4)Cl)O
Outline: as §1

[7] = compound: C1=CC=C2C(=C1)C3=NNC4=CC=CC(=C43)C2=O
Outline: as §1

[8] = compound: C1CCN(C1)C(=O)NC2=CC=CC(=C2)NC3=NC=C(C(=N3)NCCC4=CN=CN4)Br
Outline: as §1

[9] = compound: C1CN(CCC1(CC2=CC=C(C=C2)Cl)N)C3=NC=NC4=C3C=CN4
Outline: as §1

[10] = compound: C1COCCN1CCN2C3=CC=CC=C3N=C2NC(=O)C4=CC(=CC=C4)[N+](=O)[O-] [IRAK-1-4 Inhibitor I]
Outline: as §1

[11] = compound: CC(=O)c1cnc2ccc(-c3cc(Cl)c(O)c(Cl)c3)nc2c1N[C@H]1CC[C@H](CN(C)C)CC1
Outline: as §1

[12] = compound: CC(C)(C)Cn1c(N)nc2ccc(-c3[nH]c(C(C)(C)C)nc3-c3ccc(F)cc3)nc21 [ralimetinib]
Outline: as §1

[13] = compound: CC(C)(O)CC(=O)NCCn1ccc2ncnc(Nc3ccc(Oc4cccc(C(F)(F)F)c4)c(Cl)c3)c21
Outline: as §1

[14] = compound: CC(C)C1=C2N=C(C=C(N2N=C1)NCC3=CC=CC=C3)NCCCCCCN
Outline: as §1

[15] = compound: CC(C)C[C@@H](C=O)NC(=O)[C@H](CC(C)C)NC(=O)[C@H](CC(C)C)NC(=O)OCc1ccccc1
Outline: as §1

[16] = compound: CC(C)N(C[C@H]1O[C@@H](n2cnc3c(N)ncnc32)[C@H](O)[C@@H]1O)[C@H]1C[C@@H](CCc2nc3cc(C(C)(C)C)ccc3[nH]2)C1 [pinometostat]
Outline: as §1

[17] = compound: CC1=C(C(CC(=O)N1)C2=CC=C(C=C2)C(F)(F)F)C(=O)NC3=C(C=C4C(=C3)C=NN4)F
Outline: as §1

[18] = compound: CC1=C(C2=C(C=C1)C(=O)C3=CC=CC=C3N2CCCN)C
Outline: as §1

[19] = compound: C1=CC2=NC=CN=C2C=C1/C=C/3\C(=O)NC(=O)S3
Outline: as §1

[20] = compound: C=CC(=O)N1CCC[C@@H](n2nc(-c3ccc(Oc4ccccc4)cc3)c3c(N)ncnc32)C1 [ibrutinib]
Outline: as §1

Chain of UniProt Q7L099 (Q7L099 whole entry, looked up): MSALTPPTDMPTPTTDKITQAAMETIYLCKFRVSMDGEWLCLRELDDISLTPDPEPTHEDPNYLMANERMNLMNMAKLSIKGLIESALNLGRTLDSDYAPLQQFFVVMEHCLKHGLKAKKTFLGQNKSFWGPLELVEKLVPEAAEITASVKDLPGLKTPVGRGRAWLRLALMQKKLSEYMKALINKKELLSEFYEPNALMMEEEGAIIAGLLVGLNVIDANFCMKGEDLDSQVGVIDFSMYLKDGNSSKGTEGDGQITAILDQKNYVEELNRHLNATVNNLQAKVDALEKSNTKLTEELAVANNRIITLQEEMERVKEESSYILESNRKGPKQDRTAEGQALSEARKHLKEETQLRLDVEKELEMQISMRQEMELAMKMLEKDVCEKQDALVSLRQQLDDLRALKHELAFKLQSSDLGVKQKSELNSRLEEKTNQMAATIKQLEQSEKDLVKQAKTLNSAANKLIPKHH
Chain of UniProt Q02383 (Q02383 whole entry, looked up): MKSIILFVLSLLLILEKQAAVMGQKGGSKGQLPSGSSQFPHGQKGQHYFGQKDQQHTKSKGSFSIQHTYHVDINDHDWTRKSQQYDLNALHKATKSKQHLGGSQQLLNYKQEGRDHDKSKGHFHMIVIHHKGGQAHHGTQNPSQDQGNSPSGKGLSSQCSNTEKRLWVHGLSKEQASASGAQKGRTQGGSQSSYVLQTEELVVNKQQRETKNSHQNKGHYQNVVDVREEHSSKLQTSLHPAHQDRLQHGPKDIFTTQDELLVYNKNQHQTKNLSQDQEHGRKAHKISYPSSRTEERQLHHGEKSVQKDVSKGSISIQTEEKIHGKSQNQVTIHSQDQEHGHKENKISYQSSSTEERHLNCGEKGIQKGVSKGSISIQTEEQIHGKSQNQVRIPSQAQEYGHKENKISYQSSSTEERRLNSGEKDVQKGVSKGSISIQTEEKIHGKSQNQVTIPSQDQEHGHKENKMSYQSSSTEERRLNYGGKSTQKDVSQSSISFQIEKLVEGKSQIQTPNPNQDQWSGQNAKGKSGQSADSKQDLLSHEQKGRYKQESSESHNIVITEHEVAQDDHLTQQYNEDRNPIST
Chain of UniProt Q5VTB9 (Q5VTB9 whole entry, looked up): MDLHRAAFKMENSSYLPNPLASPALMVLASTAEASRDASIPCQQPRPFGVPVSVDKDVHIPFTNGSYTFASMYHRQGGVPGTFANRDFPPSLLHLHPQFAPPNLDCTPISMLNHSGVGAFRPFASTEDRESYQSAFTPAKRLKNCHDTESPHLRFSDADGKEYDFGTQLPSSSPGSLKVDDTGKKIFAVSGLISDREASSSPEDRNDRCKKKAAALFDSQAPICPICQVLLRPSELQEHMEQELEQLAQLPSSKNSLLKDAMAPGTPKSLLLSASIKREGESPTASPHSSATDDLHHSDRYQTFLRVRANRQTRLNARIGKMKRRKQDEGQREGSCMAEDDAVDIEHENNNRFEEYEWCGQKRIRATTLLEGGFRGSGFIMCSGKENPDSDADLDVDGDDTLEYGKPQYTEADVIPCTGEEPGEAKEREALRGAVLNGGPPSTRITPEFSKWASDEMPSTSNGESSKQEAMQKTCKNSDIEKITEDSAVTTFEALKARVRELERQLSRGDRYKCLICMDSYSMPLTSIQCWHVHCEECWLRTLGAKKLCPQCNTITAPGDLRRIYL
Chain of UniProt Q96LZ7 (Q96LZ7 whole entry, looked up): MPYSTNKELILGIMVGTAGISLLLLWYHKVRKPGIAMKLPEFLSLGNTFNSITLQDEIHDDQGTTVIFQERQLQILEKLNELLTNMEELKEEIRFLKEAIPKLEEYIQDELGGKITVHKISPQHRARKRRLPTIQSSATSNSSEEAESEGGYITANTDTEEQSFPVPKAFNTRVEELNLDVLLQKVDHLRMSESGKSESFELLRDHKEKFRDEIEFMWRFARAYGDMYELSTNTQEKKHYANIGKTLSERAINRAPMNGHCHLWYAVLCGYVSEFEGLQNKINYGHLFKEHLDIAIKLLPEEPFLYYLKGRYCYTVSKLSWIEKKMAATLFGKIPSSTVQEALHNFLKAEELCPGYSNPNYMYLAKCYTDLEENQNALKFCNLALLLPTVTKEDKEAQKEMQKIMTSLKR
Chain of UniProt O75582 (O75582 whole entry, looked up): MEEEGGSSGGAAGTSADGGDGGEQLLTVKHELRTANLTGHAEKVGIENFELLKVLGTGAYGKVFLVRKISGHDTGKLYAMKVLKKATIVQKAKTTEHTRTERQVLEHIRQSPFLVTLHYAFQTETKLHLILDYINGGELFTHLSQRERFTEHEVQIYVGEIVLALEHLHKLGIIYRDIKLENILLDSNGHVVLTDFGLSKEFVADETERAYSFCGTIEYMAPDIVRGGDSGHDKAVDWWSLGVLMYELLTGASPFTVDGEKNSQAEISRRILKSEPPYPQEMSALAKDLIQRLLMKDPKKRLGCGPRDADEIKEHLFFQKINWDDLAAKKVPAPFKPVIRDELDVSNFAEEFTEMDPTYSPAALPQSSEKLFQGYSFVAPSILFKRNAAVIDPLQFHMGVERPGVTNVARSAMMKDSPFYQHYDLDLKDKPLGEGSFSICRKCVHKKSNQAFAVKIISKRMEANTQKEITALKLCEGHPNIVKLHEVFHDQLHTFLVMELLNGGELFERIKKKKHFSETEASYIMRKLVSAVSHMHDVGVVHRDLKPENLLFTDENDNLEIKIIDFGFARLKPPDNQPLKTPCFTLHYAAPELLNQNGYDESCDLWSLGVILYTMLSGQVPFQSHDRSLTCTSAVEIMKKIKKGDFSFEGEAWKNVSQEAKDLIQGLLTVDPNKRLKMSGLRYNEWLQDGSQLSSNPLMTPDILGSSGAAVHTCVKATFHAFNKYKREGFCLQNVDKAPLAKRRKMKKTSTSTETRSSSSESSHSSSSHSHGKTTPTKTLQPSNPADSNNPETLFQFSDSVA
Chain of UniProt O00560 (O00560 whole entry, looked up): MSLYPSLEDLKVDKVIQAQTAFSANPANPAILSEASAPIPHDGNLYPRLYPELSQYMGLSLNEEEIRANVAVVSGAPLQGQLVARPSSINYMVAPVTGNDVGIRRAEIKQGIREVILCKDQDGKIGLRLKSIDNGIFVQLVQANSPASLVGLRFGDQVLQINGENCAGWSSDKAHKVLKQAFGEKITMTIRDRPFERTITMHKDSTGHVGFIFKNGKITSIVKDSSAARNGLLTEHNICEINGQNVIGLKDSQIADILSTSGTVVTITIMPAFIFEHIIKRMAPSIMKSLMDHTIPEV
Chain of UniProt Q86UA6 (Q86UA6 whole entry, looked up): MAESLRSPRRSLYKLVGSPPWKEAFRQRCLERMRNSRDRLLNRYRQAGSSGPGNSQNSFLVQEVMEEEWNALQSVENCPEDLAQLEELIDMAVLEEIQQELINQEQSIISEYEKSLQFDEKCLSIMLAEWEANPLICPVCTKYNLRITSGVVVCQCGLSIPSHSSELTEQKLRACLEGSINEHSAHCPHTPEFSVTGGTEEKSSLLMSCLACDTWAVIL
Chain of UniProt O14796 (O14796 whole entry, looked up): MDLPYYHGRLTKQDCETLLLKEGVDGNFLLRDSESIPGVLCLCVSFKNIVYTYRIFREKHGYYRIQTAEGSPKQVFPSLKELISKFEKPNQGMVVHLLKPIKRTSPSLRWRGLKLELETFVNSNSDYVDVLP
Chain of UniProt Q8WZA2 (Q8WZA2 whole entry, looked up): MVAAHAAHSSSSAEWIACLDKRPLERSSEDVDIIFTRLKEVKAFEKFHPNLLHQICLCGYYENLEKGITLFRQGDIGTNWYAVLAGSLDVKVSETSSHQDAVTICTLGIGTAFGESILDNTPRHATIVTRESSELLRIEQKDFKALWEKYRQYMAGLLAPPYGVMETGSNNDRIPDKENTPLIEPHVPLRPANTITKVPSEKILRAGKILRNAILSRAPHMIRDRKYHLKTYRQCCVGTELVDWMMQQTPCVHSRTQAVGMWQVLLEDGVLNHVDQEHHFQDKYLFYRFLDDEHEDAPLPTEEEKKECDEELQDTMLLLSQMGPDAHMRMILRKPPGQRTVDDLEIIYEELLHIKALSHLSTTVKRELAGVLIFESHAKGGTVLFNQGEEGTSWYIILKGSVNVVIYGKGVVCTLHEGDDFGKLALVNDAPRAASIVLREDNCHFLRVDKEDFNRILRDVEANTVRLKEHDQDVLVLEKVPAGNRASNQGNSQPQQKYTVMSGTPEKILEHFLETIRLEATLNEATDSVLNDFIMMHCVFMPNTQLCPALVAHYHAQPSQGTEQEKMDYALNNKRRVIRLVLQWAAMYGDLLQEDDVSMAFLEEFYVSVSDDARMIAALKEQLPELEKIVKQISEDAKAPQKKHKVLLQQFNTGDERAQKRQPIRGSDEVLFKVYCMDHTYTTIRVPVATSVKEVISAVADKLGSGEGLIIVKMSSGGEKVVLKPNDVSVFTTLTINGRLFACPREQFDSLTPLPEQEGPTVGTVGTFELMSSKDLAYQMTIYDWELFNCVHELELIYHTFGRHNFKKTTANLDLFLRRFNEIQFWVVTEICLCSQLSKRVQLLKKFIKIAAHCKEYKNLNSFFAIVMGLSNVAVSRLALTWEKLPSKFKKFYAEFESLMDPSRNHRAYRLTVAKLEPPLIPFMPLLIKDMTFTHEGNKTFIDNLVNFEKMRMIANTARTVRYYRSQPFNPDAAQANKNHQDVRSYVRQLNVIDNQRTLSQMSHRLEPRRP
Chain of UniProt Q9BY78 (Q9BY78 whole entry, looked up): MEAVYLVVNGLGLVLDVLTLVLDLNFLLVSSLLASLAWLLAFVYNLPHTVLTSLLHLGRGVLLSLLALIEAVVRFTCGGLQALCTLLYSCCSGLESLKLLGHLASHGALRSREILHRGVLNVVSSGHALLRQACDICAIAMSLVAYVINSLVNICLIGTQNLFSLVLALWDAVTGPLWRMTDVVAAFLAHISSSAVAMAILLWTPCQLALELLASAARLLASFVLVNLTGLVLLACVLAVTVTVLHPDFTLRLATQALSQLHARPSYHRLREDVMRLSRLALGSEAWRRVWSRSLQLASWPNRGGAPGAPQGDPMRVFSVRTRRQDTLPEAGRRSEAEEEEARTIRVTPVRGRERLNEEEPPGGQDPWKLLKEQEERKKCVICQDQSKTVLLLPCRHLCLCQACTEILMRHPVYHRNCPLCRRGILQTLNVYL

| Target | log2 fold change [1] | log2 fold change [2] | log2 fold change [3] | log2 fold change [4] | log2 fold change [5] | log2 fold change [6] | log2 fold change [7] | log2 fold change [8] | log2 fold change [9] | log2 fold change [10] | log2 fold change [11] | log2 fold change [12] | log2 fold change [13] | log2 fold change [14] | log2 fold change [15] | log2 fold change [16] | log2 fold change [17] | log2 fold change [18] | log2 fold change [19] | log2 fold change [20] |
| --- | --- | --- | --- | --- | --- | --- | --- | --- | --- | --- | --- | --- | --- | --- | --- | --- | --- | --- | --- | --- |
| SH2D1B (UniProt O14796) | -0.294 | -0.059 | -0.218 | -0.098 | 0.057 | -0.228 | -0.406 | -0.036 | 0.028 | 0.202 | -1.57 (active) | 0.042 | -0.052 | 0.095 | 0.005 | 0.027 | 0.106 | -0.004 | – | – |
| RMDN2 isoform 2 (UniProt Q96LZ7) | – | – | – | – | – | 0.088 | – | – | – | 0.034 | – | 0.095 | – | – | 0.137 | 0.025 | -0.192 | – | – | – |
| RPS19 (UniProt M0R2L9) | – | -0.054 | – | – | -0.246 | – | 0.732 | 0.522 | -0.095 | – | -0.083 | – | – | – | – | – | 0.538 | -0.177 | – | – |
| RAPGEF4 (UniProt Q8WZA2) | 0.271 | -0.636 (active) | 0.057 | 0.053 | 0.19 | – | -0.014 | -0.038 | 0.18 | -0.184 | -0.022 | – | 0.065 | 0.089 | – | -0.096 | – | 0.109 | 0.029 | -0.025 |
| SAFB2 (UniProt K7EQU4) | – | – | -0.172 | – | – | – | – | – | – | -0.129 | – | – | -0.042 | – | – | -0.051 | -0.31 | – | -0.277 | 0.131 |
| RPS6KA5 (UniProt O75582) | 0.239 | – | -0.079 | -0.234 | – | -0.091 | – | – | – | 0.071 | – | -0.11 | -0.042 | -0.218 | 0.069 | -0.431 | – | – | – | – |
| RAD50, A0A494C0Y7 | – | -0.029 | – | – | 0.049 | -0.111 | 0.048 | -0.033 | 0.143 | 0.015 | -0.037 | -0.085 | – | – | 0.196 | 0.015 | – | 0.051 | -0.077 | 0.072 |
| RPS3A (UniProt D6R9B6) | – | -0.359 | – | – | 0.198 | – | -0.243 | 0.303 | 0.034 | – | -0.124 | – | – | – | – | – | – | -0.363 | – | – |
| RUFY3 isoform 3 (UniProt Q7L099) | 0.019 | 0.012 | – | -0.03 | -0.028 | 0.011 | 0.065 | -0.075 | -0.07 | -0.008 | 0.023 | 0.196 | – | -0.098 | -0.054 | 0.035 | -0.123 | 0.044 | – | – |
| SEMG2 (UniProt Q02383) | – | 1.75 | 0.047 | – | 0.237 | – | -0.562 (active) | -0.071 | 0.06 | – | -0.148 | – | -0.011 | – | – | – | -0.031 | 0.049 | -0.042 | -0.031 |
| RBMY1E (UniProt A6NEQ0) | -0.238 | – | – | 0.06 | – | -0.044 | – | -0.072 | -0.099 | 0.019 | – | 0.131 | – | 0.134 | 0.141 | -0.032 | 0.026 | -0.01 | -0.003 | -0.024 |
| RPAIN isoform 8 (UniProt Q86UA6) | – | 0.205 | 0.085 | – | -0.03 | 0.083 | 0.009 | -0.035 | -0.002 | -0.022 | -0.124 | -0.048 | 0.048 | – | -0.221 | 0.011 | – | -0.168 | 0.048 | 0.034 |
| RCOR3 isoform 3 (UniProt Q9P2K3) | 0.116 | 0.084 | – | -0.008 | 0.022 | -0.011 | 0.018 | -0.003 | 0.057 | 0.009 | -0.188 | 0.017 | – | -0.048 | 0.062 | -0.038 | 0.011 | -0.035 | -0.01 | -0.053 |
| SDCBP isoform 2 (UniProt O00560) | 0.157 | – | 0.007 | 0.159 | – | -0.299 | – | 0.249 | 0.096 | – | – | 0.06 | 0.008 | -0.444 | 0.13 | – | -0.29 | 0.033 | 0.009 | 0 |
| RNF220 isoform 3 (UniProt Q5VTB9) | -0.109 | -0.021 | – | 0.229 | -0.05 | – | -0.055 | – | – | – | 0.086 | – | – | 0.056 | – | – | – | – | – | – |
| SIK3 (UniProt H0Y4E8) | -0.074 | 0.045 | – | 0.094 | 0.074 | -0.163 | -0.099 | 0.051 | 0.15 | 0.043 | -0.425 (active) | 0.135 | – | 0.186 | -0.167 | -0.036 | 0.179 | -0.124 | – | – |
| RNF26 (UniProt Q9BY78) | – | – | – | – | – | -0.073 | – | – | – | – | – | 0.095 | – | – | 0.281 | – | – | – | -0.08 | -0.033 |
